Consider one sequence from article PMC7862700, “An all-to-all approach to the identification of sequence-specific readers for epigenetic DNA modifications on cytosine”.

Holding throughout (assay): DAPPL (digital affinity profiling via proximity ligation, sequencing); 10 mM Tris-HCl pH 7.5, 50 mM NaCl, 1 mM DTT, 4% glycerol, room temperature, 30 min; GST-TFs on glutathione beads, 16-mer random dsDNA library, 0.1% formaldehyde crosslink after washing; high values mean tight binding
For one experiment, the target named is T1, FLI1 (Homo sapiens, UniProt Q01543 1-452).
T1 sequence: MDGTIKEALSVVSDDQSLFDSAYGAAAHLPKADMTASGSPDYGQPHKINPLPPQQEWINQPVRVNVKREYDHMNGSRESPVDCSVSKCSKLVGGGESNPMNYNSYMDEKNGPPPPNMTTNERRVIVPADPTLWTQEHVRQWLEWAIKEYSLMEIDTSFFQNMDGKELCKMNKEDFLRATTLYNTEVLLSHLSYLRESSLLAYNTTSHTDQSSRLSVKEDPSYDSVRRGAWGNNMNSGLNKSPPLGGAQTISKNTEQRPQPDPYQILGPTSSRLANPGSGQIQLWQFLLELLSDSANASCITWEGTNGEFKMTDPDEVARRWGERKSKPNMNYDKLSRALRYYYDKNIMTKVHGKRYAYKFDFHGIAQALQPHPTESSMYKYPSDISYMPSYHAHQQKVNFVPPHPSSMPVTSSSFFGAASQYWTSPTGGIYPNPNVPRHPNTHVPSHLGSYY
The following applies: protein: recombinant; tags: N-terminal GST; dsDNA, one strand shown. The method, boiled down:
(§1)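 Pools were built from human transcription factors expressed in yeast as GST fusions, captured on glutathione beads and DNA-barcoded, along with a tag-only sample. Incubation with 200 nmole of a 16-mer random double-stranded DNA library lasted 30 min at room temperature in Tris/NaCl/DTT/glycerol buffer, and was followed by washing, 0.1% formaldehyde crosslinking, proximity ligation, PCR amplification and Illumina NextSeq500 sequencing. Binding signal is the quotient of each hexamer's read frequency for a factor and its frequency for the tag-only sample.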

The target in the next experiment is T2, ELK1 (Homo sapiens, UniProt P19419 1-428).
T2 sequence: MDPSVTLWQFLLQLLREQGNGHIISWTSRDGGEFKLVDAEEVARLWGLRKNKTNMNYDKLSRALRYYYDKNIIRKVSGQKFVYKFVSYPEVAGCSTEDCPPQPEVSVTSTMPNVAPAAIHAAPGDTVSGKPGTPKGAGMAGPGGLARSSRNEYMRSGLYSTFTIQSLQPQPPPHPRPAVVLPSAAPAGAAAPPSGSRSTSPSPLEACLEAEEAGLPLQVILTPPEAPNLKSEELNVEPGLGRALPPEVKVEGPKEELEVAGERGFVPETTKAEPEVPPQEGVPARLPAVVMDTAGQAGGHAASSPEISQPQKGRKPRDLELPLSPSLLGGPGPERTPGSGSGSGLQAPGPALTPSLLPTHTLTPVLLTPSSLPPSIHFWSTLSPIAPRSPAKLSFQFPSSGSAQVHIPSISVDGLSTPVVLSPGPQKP
The following applies: protein: recombinant; tags: N-terminal GST; dsDNA, one strand shown. The method in brief:
as §1

A further experiment has as its target T3, GABPA (Homo sapiens, UniProt Q06546 1-454).
T3 sequence: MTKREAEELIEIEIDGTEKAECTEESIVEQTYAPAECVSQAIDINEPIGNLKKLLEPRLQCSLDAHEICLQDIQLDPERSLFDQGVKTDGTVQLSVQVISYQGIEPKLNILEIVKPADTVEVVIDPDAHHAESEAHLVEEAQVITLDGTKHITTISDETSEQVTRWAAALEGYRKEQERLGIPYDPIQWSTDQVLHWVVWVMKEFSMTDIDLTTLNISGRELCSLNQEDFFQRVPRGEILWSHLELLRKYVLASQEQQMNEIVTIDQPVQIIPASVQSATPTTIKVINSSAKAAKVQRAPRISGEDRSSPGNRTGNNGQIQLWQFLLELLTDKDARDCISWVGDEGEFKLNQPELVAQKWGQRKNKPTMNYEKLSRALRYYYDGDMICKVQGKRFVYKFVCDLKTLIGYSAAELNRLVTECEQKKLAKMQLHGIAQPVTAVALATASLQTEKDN
The note with it: protein: recombinant; tags: N-terminal GST; dsDNA, one strand shown. The method in brief: as §1

Another experiment deals with T4, ERG (Homo sapiens, UniProt P11308 1-479).
T4 sequence: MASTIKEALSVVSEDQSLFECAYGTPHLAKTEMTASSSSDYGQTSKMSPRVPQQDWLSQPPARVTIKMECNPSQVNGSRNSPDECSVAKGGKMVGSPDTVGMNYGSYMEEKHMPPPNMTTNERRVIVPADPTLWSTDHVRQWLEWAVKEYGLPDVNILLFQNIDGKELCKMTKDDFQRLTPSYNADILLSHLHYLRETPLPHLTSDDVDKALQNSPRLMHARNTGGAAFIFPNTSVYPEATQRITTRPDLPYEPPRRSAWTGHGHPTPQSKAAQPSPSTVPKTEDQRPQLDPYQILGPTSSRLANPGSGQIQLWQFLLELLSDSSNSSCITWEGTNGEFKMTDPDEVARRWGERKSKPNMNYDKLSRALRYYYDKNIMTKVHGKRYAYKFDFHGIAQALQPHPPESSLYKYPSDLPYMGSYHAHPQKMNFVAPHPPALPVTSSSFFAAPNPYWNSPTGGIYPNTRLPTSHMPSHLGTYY
The following applies: protein: recombinant; tags: N-terminal GST; dsDNA, one strand shown. The method, boiled down: as §1

For a further experiment, the target named is ELF1 (Homo sapiens, UniProt P32519 1-619). The following applies: protein: recombinant; tags: N-terminal GST; dsDNA, one strand shown. The method, boiled down:
as §1

For another experiment, the target named is T5, EHF (Homo sapiens, UniProt Q9NZC4 1-300).
T5 sequence: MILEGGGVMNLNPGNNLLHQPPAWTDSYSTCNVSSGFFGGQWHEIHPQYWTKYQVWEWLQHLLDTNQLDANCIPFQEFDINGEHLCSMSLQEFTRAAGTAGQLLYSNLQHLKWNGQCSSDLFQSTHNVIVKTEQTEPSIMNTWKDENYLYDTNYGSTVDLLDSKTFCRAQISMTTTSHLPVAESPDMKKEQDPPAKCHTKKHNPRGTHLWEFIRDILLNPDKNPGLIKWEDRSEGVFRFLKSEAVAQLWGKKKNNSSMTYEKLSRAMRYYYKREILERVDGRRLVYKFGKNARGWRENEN
The note with it: protein: recombinant; tags: N-terminal GST; dsDNA, one strand shown. The method in brief:
as §1

The next experiment deals with SPI1 (Homo sapiens, UniProt P17947 1-270). The note with it: protein: recombinant; tags: N-terminal GST; dsDNA, one strand shown. The method in brief: as §1
The target in the next experiment is SPIB (Homo sapiens, UniProt Q01892 1-262). The following applies: protein: recombinant; tags: N-terminal GST; dsDNA, one strand shown. The method, boiled down:
as §1

A further experiment addresses T6, ELK3 (Homo sapiens, UniProt P41970 1-407).
T6 sequence: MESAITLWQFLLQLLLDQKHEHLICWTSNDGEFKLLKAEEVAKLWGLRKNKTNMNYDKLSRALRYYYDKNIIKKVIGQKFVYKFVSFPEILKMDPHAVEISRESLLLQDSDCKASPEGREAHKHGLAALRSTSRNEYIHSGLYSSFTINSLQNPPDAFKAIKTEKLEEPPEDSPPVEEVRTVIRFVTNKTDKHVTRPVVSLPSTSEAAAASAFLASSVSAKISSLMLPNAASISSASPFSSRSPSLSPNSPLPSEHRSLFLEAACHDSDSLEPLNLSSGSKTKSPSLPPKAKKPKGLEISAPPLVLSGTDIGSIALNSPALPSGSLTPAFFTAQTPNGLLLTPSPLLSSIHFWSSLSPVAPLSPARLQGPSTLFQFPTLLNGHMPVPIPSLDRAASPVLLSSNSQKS
The following applies: protein: recombinant; tags: N-terminal GST; dsDNA, one strand shown. The method in brief:
as §1

The target of the next experiment is T7, FEV (Homo sapiens, UniProt Q99581 1-238).
T7 sequence: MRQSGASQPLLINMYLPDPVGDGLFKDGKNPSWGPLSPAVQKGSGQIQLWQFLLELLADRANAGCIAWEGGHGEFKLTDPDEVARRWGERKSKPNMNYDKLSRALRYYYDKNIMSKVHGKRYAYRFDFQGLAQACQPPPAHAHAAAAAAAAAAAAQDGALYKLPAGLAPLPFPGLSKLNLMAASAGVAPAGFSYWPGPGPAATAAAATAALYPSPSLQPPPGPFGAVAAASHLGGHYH
The following applies: protein: recombinant; tags: N-terminal GST; dsDNA, one strand shown. The method in brief:
as §1

In another experiment the target is ETV5 (Homo sapiens, UniProt P41161 1-510). The following applies: protein: recombinant; tags: N-terminal GST; dsDNA, one strand shown. The method in brief: as §1
Sequence of ETV5 (P41161 whole entry): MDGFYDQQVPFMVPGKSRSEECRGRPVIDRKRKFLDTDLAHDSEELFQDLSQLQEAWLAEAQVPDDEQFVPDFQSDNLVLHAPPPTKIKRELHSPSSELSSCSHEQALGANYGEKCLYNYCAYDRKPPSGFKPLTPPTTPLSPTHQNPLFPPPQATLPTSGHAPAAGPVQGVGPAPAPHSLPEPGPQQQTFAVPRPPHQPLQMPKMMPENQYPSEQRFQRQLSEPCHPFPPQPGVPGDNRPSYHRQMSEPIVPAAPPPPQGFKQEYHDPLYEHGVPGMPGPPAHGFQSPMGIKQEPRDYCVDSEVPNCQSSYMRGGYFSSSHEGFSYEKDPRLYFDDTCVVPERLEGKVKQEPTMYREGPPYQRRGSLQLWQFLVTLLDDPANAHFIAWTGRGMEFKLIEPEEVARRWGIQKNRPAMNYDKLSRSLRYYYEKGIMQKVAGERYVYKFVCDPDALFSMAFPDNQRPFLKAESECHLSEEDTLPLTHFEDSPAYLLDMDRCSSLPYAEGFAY
A further experiment addresses HSF1 (Homo sapiens, UniProt Q00613 1-529). The following applies: protein: recombinant; tags: N-terminal GST; chain copies: 3; dsDNA, one strand shown. The method, boiled down:
as §1

In another experiment the target is T8, SPIC (Homo sapiens, UniProt Q8N5J4 1-248).
T8 sequence: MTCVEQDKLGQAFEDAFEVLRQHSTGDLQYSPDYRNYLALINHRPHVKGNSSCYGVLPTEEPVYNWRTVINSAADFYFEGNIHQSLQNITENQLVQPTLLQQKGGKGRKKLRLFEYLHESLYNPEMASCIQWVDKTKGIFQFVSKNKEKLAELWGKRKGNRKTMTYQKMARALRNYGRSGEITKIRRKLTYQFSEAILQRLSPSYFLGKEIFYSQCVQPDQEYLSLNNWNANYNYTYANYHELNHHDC
The note with it: protein: recombinant; tags: N-terminal GST; dsDNA, one strand shown. The method, boiled down:
as §1

For a further experiment, the target named is ELF4 (Homo sapiens, UniProt Q99607 1-663). The note with it: protein: recombinant; tags: N-terminal GST; dsDNA, one strand shown. The method, boiled down:
as §1

The next experiment addresses T9, ELK4 (Homo sapiens, UniProt P28324-2 1-405).
T9 sequence: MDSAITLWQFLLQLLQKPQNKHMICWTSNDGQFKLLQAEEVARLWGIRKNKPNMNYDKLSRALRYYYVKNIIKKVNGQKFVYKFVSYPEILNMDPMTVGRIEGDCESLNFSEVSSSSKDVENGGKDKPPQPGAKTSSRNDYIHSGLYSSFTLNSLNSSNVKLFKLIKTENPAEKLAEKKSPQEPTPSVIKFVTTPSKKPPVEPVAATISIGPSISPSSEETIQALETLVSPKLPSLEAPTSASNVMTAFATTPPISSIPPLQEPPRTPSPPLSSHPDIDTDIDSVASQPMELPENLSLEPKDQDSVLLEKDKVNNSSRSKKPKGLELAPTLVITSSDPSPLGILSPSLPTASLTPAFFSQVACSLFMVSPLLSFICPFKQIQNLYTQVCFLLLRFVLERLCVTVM
The note with it: protein: recombinant; tags: N-terminal GST; dsDNA, one strand shown. The method, boiled down: as §1

Another experiment has as its target T10, ETV2 (Homo sapiens, UniProt O00321 1-342).
T10 sequence: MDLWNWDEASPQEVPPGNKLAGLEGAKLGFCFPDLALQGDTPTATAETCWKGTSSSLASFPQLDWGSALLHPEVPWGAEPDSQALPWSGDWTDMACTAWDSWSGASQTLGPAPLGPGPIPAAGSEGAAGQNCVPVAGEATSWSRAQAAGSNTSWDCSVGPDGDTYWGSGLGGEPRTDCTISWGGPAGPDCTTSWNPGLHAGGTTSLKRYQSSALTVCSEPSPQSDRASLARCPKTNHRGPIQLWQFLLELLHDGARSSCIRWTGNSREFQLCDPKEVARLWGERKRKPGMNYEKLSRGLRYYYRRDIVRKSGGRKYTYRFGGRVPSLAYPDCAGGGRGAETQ
The note with it: protein: recombinant; tags: N-terminal GST; dsDNA, one strand shown. The method, boiled down: as §1

The target in another experiment is T11, ELF3 (Homo sapiens, UniProt P78545 1-371).
T11 sequence: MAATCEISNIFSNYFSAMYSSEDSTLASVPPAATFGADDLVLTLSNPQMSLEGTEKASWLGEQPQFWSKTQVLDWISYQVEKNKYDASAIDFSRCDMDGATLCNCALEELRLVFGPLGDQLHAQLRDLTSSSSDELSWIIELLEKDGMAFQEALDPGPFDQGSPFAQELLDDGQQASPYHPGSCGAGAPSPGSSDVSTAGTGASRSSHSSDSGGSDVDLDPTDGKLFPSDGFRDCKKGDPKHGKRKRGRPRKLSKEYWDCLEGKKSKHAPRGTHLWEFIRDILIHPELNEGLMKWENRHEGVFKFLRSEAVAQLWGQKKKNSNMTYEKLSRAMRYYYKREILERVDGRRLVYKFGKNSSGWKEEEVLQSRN
The following applies: protein: recombinant; tags: N-terminal GST; dsDNA, one strand shown. The method, boiled down:
as §1

The target of the next experiment is CRX (Homo sapiens, UniProt O43186 1-299). The note with it: protein: recombinant; tags: N-terminal GST; dsDNA, one strand shown. The method in brief: as §1
Sequence of CRX (O43186 whole entry): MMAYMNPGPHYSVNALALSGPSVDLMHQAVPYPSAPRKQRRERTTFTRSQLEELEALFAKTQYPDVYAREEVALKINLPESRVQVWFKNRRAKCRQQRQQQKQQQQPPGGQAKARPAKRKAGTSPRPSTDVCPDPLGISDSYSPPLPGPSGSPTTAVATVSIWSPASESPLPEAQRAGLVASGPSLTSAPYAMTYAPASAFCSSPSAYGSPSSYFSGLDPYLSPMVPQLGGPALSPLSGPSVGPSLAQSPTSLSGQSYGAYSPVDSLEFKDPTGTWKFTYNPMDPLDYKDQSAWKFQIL
For a further experiment, the target named is ETV1 (Homo sapiens, UniProt P50549 1-477). The following applies: protein: recombinant; tags: N-terminal GST; dsDNA, one strand shown. The method in brief: as §1
Sequence of ETV1 (P50549 whole entry): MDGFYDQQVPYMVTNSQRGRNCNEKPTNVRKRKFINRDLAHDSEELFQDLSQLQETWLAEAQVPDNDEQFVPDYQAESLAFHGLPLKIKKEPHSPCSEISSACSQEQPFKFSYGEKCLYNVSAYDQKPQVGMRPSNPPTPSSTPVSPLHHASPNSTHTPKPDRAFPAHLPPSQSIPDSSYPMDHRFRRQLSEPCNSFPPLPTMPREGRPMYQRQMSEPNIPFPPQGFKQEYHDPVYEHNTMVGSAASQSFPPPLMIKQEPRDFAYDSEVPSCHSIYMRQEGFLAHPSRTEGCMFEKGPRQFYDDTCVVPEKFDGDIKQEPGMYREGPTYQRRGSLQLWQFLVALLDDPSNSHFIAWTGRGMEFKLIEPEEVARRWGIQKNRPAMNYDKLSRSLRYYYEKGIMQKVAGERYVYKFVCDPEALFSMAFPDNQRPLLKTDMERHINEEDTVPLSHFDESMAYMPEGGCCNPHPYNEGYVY

Sequence of HSF1 (Q00613 whole entry): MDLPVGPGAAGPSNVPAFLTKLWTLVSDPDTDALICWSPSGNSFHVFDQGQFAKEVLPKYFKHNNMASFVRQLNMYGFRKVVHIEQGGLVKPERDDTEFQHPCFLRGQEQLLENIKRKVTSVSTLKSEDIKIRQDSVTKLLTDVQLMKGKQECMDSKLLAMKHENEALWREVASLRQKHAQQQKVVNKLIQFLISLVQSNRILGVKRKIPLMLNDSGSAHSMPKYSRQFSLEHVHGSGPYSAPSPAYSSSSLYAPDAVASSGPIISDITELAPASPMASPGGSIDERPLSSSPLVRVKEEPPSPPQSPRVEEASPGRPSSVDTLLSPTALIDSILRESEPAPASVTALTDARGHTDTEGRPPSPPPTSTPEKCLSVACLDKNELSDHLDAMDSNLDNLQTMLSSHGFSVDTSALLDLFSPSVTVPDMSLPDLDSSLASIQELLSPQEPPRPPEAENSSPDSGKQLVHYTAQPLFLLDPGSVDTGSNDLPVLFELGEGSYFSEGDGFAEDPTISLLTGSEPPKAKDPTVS
Sequence of ELF1 (P32519 whole entry): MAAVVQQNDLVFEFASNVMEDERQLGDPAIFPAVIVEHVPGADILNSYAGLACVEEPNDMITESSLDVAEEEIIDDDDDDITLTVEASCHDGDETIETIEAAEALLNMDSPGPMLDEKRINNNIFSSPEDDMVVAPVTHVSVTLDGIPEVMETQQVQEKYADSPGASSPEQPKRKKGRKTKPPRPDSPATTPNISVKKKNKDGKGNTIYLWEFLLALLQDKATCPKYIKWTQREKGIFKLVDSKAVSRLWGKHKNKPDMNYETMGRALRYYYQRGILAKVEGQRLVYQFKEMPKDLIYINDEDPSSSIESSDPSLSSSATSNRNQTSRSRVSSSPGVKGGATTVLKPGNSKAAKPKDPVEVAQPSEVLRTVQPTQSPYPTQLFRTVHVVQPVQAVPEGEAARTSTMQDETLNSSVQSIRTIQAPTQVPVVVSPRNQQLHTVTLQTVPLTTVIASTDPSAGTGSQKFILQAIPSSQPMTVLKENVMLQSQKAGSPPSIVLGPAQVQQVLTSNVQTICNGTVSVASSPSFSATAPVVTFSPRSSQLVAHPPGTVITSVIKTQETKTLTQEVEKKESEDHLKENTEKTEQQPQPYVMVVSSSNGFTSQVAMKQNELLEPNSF
Sequence of ELF4 (Q99607 whole entry): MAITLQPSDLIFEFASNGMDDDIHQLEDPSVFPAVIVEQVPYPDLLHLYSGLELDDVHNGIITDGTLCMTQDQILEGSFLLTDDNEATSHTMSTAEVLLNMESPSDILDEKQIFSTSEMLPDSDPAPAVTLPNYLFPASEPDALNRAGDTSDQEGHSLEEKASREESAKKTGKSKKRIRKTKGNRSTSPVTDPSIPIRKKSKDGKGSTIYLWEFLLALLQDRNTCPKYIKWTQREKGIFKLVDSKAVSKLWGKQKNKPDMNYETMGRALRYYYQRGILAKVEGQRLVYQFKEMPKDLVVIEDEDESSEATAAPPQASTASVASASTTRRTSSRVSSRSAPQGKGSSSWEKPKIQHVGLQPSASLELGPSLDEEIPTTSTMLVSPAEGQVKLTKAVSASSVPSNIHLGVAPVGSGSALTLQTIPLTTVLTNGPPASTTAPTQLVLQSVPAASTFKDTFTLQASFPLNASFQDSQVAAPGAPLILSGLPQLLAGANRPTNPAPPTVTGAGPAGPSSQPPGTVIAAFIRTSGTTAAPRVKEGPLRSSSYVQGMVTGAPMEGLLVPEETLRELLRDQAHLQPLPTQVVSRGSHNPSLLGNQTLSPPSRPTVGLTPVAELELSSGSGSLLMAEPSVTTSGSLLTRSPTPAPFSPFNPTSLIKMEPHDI
Sequence of SPIB (Q01892 whole entry): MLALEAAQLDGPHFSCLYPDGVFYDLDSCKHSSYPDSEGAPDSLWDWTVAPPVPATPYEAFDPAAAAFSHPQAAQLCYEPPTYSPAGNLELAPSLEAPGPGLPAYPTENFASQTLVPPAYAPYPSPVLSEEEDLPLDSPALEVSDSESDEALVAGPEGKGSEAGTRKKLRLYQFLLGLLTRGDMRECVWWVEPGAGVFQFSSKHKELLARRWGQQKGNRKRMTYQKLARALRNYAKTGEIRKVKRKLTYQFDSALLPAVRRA

On to ATAAAC, for which the binding signal is 1.22 fold enrichment (6-mer frequency, TF over GST control) in the experiment with FLI1; 1.16 fold enrichment (6-mer frequency, TF over GST control) with ELK1; 1.11 fold enrichment (6-mer frequency, TF over GST control) in the experiment with GABPA; 1.11 fold enrichment (6-mer frequency, TF over GST control) in the experiment with ERG; 1.14 fold enrichment (6-mer frequency, TF over GST control) with ELF1; 1.07 fold enrichment (6-mer frequency, TF over GST control) with EHF. In addition, the binding signal was 1.14 fold enrichment (6-mer frequency, TF over GST control) with SPI1; 1.19 fold enrichment (6-mer frequency, TF over GST control) in the experiment with SPIB; 1.14 fold enrichment (6-mer frequency, TF over GST control) in the experiment with ELK3; 1.13 fold enrichment (6-mer frequency, TF over GST control) with FEV; 1.19 fold enrichment (6-mer frequency, TF over GST control) with ETV5; 1.27 fold enrichment (6-mer frequency, TF over GST control) with HSF1. In addition, the binding signal with SPIC was 1.2 fold enrichment (6-mer frequency, TF over GST control); with ELF4, 1.16 fold enrichment (6-mer frequency, TF over GST control); with ELK4, 1.13 fold enrichment (6-mer frequency, TF over GST control); with ETV2, 1.19 fold enrichment (6-mer frequency, TF over GST control); in the experiment with ELF3, 1.13 fold enrichment (6-mer frequency, TF over GST control); in the experiment with CRX it was 1.5 fold enrichment (6-mer frequency, TF over GST control). In the experiment with ETV1, the binding signal is 1.11 fold enrichment (6-mer frequency, TF over GST control).
